This is an account of results in PubChem BioAssay (NCATS).

The structures appear in SMILES notation. “And” between values parts separate entries of the source, which are not always exact repeats. Equal entries are not always repeated. Inconclusive results are not listed. The source made the active and inactive calls. Unless noted, the call rests on the fitted dose curve; in most records, active means well fitted curve in either direction with a large enough effect (not every such curve was filed as active); inconclusive means small, poorly fitted or top-dose-only effect, or another doubt; inactive means flat fitted curve, though single readings scatter.

Experiment [1] is described as follows: AP1 Signaling Pathway (AID 357).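 Further: ME-180 reporter cells stimulated with EGF at its EC50 level; on the % scale 0 is the no-effect control and ±100 the full control effect.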 The note with it: ME-180 AP-1-bla reporter, EGF-induced, beta-lactamase ratio, 5 h. An outline of the steps:
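First, ME-180 AP-1-bla cells were cultured overnight at 37 °C in low-serum Opti-MEM. Next, titrated compounds with EC50 EGF were incubated 5 hours. Finally, CCF4 was added for 2.5 hours and the 460/530 nm ratio recorded.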

Experiment [2] has as its target Cytochrome P450 1A2 (Homo sapiens) (UniProt P05177). Kind of experiment: p450-cyp1a2 (AID 410; calls by dose curve; further: potency means the concentration at half of the fitted maximal effect). The note with it: recombinant CYP1A2, luciferin-ME demethylation, luminescence; series mostly up to 57 µM. An outline of the steps:
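O-Demethylation of luciferin 6' methyl ether by human CYP1A2 is monitored as luciferase luminescence. Substrate sits at Km (100uM); enzyme is 20nM. Values are scaled to 57 uM furafylline as maximal inhibition.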

The nature of experiment [3]: Stat Signaling Pathway (AID 446).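 Further: ME-180 cervical cancer cells given 40 pM IL-6 alongside compound; SIE-controlled beta-lactamase reporter measured as 460/530 nm FRET emission ratio; on the % scale 0 is the no-effect control and ±100 the full control effect.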 The note with it: ME-180 (cervical carcinoma) SIE beta-lactamase reporter, IL-6 stimulated, 5 h. An outline of the steps:
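FRET read-out (405 nm excitation, 460/530 nm emission) of a beta-lactamase reporter under a STAT-inducible element in ME-180 cervical carcinoma cells. Cells with compound receive 40 pM IL-6 for 5 h. Values are normalised to AC90 stimulation and AC90 JAK-inhibitor controls.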

Experiment [4] addresses Mitogen-activated protein kinase 10 (Mus musculus) (UniProt Q61831). Kind of experiment: JNK3 AlphaScreen Assay (AID 530).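 Further: kinase came from lysate of stimulated human HepG2 cells; signal reports phosphorylation of biotinylated GST-cJun 1-79 at Ser73 with 10 µM ATP; on the % scale 0 is the no-effect control and ±100 the full control effect.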 Particulars: JNK3 lysate, c-Jun phosphorylation; series mostly up to 57.1 µM. In a few lines:
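Phosphorylation of biotinylated GST-cJun(1-79) at Ser73 is measured by AlphaScreen proximity luminescence. Enzyme is JNK3 in HepG2 lysates activated with interleukin-1beta and tumor necrosis factor alpha; ATP is 10 uM final.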
Background: Bead proximity is the source of the signal in Alpha formats.

Experiment [5] has as its target 3',5'-cyclic-AMP phosphodiesterase 4B (Homo sapiens) (UniProt Q07343). Kind of experiment: qHTS Assay for Inhibitors of PDE-IV (AID 607; active means well fitted activation curve with a large enough effect in the main read-out, with a control signal flat, not every such curve was filed as active; further: % of control where 0% means no effect). The note with it: HEK293 ACTOne CNG channel cells, membrane potential fluorescence; series mostly up to 22.9 µM. An outline of the steps: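 Cell-based read-out of cAMP via a modified cyclic nucleotide-gated channel and membrane potential dye (535/590 nm) in HEK293 cells expressing PDE4 endogenously. Compounds tested up to 22.9 uM final; 100 uM RO 20-1724 reference.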
On the technique in general: qHTS replaces the single test concentration by a dilution series.

Experiment [6] has as its target Guanine nucleotide-binding protein G(i) subunit alpha-1 (Homo sapiens) (UniProt P63096). Nature of the experiment: qHTS Assay for Inhibitors of RGS12 GoLoco Motif Activity (Green Fluorophore) (AID 879; active means well fitted curve in the direction sought with a large enough effect; an effect the other way counts as inactive or inconclusive;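 further: 0% = labeled peptide with Gαi1 and full inhibition = labeled peptide alone without protein; negative values mean loss of peptide binding seen as reduced polarization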). Particulars: Galphai1/FITC-RGS12 GoLoco peptide, fluorescence polarization; series mostly up to 57.1 µM. An outline of the steps: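 A drop in FITC polarization marked displacement of the FITC-tagged RGS12 GoLoco peptide (10 nM) from Gαi1 (50 nM). Compounds were incubated 10 min at room temperature in Tris pH 7.5 buffer containing 150 mM NaCl, 0.1 mM GDP and 0.05% NP40; unlabeled peptide titration served as control.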

Experiment [7] has as its target Pyruvate kinase (Leishmania mexicana) (UniProt Q27686). Nature of the experiment: qHTS Validation Assay for Inhibitors of Leishmania Mexicana Pyruvate Kinase (AID 945; active means well fitted curve in the direction sought with a large enough effect; an effect the other way counts as inactive or inconclusive;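 further: 0% = DMSO only neutral control wells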). The note with it: purified L. mexicana pyruvate kinase, enzyme activity, E451W mutant enzyme; series mostly up to 57.5 µM. An outline of the steps: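 Luminescent ATP detection (PKLight) after a 1 h room-temperature reaction of 0.2 nM LmPYK E451W mutant with 0.5 mM PEP and 0.1 mM ADP at pH 7.2. Activity is normalized to DMSO-only control wells.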

For experiment [8], the target named is Pyruvate kinase PKM (Homo sapiens) (UniProt P14618). Kind of experiment: qHTS Assay for Activators of Human Muscle Pyruvate Kinase (AID 954; active means well fitted curve in the direction sought with a large enough effect, not every such curve was filed as active;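 further: 0% = uninhibited enzyme and -100% = no enzyme or full thiadiazolimine inhibition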). Particulars: purified human muscle pyruvate kinase, luciferase-coupled luminescence, 1 h; series mostly up to 57.5 µM. An outline of the steps: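 ATP production by PKM2 detected via luciferase luminescence after 1 h room-temperature reaction (0.1 nM enzyme, PEP at Km 0.5 mM, ADP 0.1 mM, pH 7.2 imidazole buffer). Inhibition scaled to no-enzyme control; activation referenced to 0.3 nM enzyme wells.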
Chain of Pyruvate kinase PKM (Homo sapiens) (P14618 whole entry, looked up): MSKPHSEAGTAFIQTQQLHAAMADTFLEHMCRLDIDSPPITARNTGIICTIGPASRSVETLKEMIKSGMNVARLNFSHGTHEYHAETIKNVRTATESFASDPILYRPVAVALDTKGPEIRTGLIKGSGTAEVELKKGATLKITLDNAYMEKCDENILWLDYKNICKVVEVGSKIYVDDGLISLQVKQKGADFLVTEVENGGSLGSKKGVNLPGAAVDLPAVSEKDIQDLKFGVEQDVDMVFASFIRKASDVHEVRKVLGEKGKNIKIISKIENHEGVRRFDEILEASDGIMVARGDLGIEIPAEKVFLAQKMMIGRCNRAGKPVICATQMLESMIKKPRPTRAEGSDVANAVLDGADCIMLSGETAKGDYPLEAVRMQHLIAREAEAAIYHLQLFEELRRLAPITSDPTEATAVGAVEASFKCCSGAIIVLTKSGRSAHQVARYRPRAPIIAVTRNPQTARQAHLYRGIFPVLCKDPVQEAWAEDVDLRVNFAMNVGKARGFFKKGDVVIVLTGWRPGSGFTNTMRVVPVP

Experiment [9] addresses alpha-glucosidase (Oryza sativa, rice) (UniProt Q653V4). Kind of experiment: Counterscreen for Glucocerebrosidase Inhibitors: qHTS Assay for Rice alpha-Glucosidase at pH 5.0 (AID 997; active means well fitted curve in the direction sought with a large enough effect; an effect the other way counts as inactive or inconclusive;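 further: 0% = full activity with enzyme and -100% = basal without enzyme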). Particulars: rice alpha-glucosidase enzyme activity; series mostly up to 76.9 µM. In a few lines: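 Endpoint fluorogenic assay at pH 5.0: compounds (0.7 nM to 77 uM) titrated against 4 nM rice enzyme and 400 uM 4-MU-alpha-glucoside for 20 min at room temperature; NaOH/glycine stop, read ex 365/em 440 nm, Hill-fitted AC50.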
For orientation: The purpose of a counterscreen is to sort out artefacts and off-target activity.

Experiment [10] in a line: qHTS Assay for Lipid Storage Modulators (AID 1519; calls by dose curve). Particulars: Drosophila S3 cells, BODIPY lipid droplet/cell ratio, laser cytometry, cells loaded with oleic acid; for activity change, negative = inhibition: at 25.7 µM (top of the series). In a few lines:
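Cells seeded at 5,000 per well were treated with compounds over a concentration series and loaded with oleic acid (400 uM, as added). Lipid droplet fluorescence (488 nm excitation, 500-530 nm channel) was read by laser-scanning cytometry and normalized to 20 uM Triacsin C.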

Experiment [11] has as its target Ubiquitin carboxyl-terminal hydrolase 1 (Homo sapiens) (UniProt O94782). Nature of the experiment: Inhibitors of USP1/UAF1: Pilot qHTS (AID 504865; active means well fitted curve in the direction sought with a large enough effect; an effect the other way counts as inactive or inconclusive;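 further: rhodamine fluorescence freed from ubiquitin-rhodamine substrate followed over time; top concentration of the series differs between compounds; on the % scale 0 is the no-effect control and ±100 the full control effect; nearly all actives have a fitted effect of over 35% in size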). Particulars: purified USP1/UAF1, Ub-rhodamine cleavage fluorescence; series mostly up to 54.9 µM. In a few lines: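 1nM USP1/UAF1 + cpd, 15 min RT; start w/ Ub-Rho 150nM final; kinetic FL 480/540 nm, 6 reads q60 s. Buffer 50mM HEPES pH 7.8, 0.5mM EDTA, 1mM TCEP, 0.01% Tween-20, 0.1 mg/ml BSA.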

Experiment [12] concerns the target Glucocorticoid receptor (Homo sapiens) (UniProt P04150). Kind of experiment: GR-GFP Redistribution (AID 450;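 active means compounds whose dose series gives a full or clear partial fitted curve of increased nuclear translocation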; further: potency means the concentration at half of the fitted maximal effect). The note with it: U2OS GR-GFP nuclear translocation, laser cytometry, 2 h.
Experiment [13] shares this target. Nature of the experiment: GR-EFC Redistribution (AID 451; calls by dose curve; further: potency means the concentration at half of the fitted maximal effect). Particulars: CHO-K1 GR-EFC translocation, beta-gal luminescence, 2 h. An outline of the steps: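 CHO-K1 cells stably expressing nuclear-localized β-gal enzyme acceptor and GR fused C-terminally to the enzyme donor fragment; ligand-driven nuclear translocation restores β-gal by complementation. Compounds titrated up to 46 uM final, 2 h at 37 °C; luminescence read.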

Experiment [14] is described as follows: NFAT Signaling Pathway (AID 444).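 Further: carbachol stimulus at about its EC50 of 1 µM final; on the % scale 0 is the no-effect control and ±100 the full control effect.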 Particulars: Jurkat NFAT-bla M1, carbachol, beta-lactamase ratio, 5 h; at 7.69 µM (top of the series) unless noted. In a few lines:
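Jurkat cells carrying an NFAT-driven β-lactamase reporter and co-transfected muscarinic M1 receptor were treated with compound plus carbachol (1 uM final, an EC50 level) for 5 h at 37 °C. CCF4 loading followed for 1 h at RT; 460/530 nm ratio gave %activity.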

For experiment [15], the target named is ATP-dependent 6-phosphofructokinase (Trypanosoma brucei brucei) (UniProt O15648). Nature of the experiment: qHTS Assay to Find Inhibitors of T. brucei phosphofructokinase: hit validation (AID 492961; active means well fitted curve in the direction sought with a large enough effect; an effect the other way counts as inactive or inconclusive). Particulars: T. brucei PFK, ADP-Glo luminescence; series mostly up to 24.3 µM. In a few lines: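 Reaction: 0.1 M triethanolamine pH 8.0, 5 mM MgCl2, F6P 0.5 mM, ATP 0.1 mM, PFK 1.25 nM, 45 min RT. Read-out: ADP-Glo luminescence. Analysis: concentration-response fits, classed by r2 and efficacy.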

In experiment [16] the target is Luciferin 4-monooxygenase (Photinus pyralis) (UniProt P08659). Kind of experiment: Biochemical firefly luciferase enzyme assay for NPC (AID 624030; active means well fitted curve in the direction sought with a large enough effect; an effect the other way counts as inactive or inconclusive;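 further: purified P. pyralis luciferase at 10 nM with luciferin and ATP substrate; 0% = DMSO and -100% = full luciferase inhibition by PTC124 control; nearly all actives have a fitted effect of over 70% in size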). The note with it: purified P. pyralis luciferase, luminescence, 5 min; series mostly up to 58.6 µM. In a few lines: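 Counter-screen for direct inhibition of the luciferase enzyme by approved-drug library compounds, run at 10 nM enzyme in 50 mM Tris acetate (final). Luminescence was read within 5 min of enzyme-buffer addition and normalized to PTC124 versus DMSO (0%).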
Chain of Luciferin 4-monooxygenase (Photinus pyralis) (P08659 whole entry, looked up): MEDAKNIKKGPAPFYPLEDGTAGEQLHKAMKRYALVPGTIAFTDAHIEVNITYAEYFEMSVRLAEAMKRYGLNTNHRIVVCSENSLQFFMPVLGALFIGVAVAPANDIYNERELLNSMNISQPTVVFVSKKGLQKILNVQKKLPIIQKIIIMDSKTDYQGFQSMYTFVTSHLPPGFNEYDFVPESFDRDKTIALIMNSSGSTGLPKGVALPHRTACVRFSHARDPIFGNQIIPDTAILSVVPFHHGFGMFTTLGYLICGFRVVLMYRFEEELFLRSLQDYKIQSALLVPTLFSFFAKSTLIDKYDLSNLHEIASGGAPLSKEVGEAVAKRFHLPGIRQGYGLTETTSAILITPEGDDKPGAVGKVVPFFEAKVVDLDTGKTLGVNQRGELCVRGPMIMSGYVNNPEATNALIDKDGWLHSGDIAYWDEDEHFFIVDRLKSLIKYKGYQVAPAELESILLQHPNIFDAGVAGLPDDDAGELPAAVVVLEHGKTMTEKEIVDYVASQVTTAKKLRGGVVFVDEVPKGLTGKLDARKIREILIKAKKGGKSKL

Experiment [17] can be described thus: qHTS profiling for inhibitors of Plasmodium falciparum proliferation (AID 504749; active means well fitted curve in the direction sought with a large enough effect; an effect the other way counts as inactive or inconclusive;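 further: 0% = DMSO vehicle and full inhibition = artemisinin control; nearly all actives have a fitted effect of over 60% in size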). Particulars: P. falciparum in erythrocytes, SYBR Green DNA, 72 h, at 12.8 µM (top of the series). An outline of the steps: (§1)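 Quantitative HTS: compounds pinned into medium, infected erythrocytes added (0.3% parasitemia, 2.5% hematocrit), 72 h culture at 37 C under 5% CO2. Saponin/Triton lysis with SYBR Green I, overnight RT, then fluorescence read.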

A further experiment deals with AS120. The experiment is described as above. The note with it: P. falciparum in erythrocytes, SYBR Green DNA, 72 h; series mostly up to 28.7 µM. An outline of the steps:
as §1

A further experiment deals with CP238. The description is as above. Particulars: P. falciparum in erythrocytes, SYBR Green DNA, 72 h; series mostly up to 12.8 µM. In a few lines: as §1
The test system of another experiment is FAB9. The experiment is described as above. The note with it: P. falciparum in erythrocytes, SYBR Green DNA, 72 h; series mostly up to 12.8 µM. In a few lines: as §1
The mark [18] stands for this setting: measured here: cell count channel max response.
The mark [19] stands for this setting: measured here: lipid channel max response.
The mark [20] stands for this setting: at 7.69 µM (top of the series) unless noted.

Chain of 3',5'-cyclic-AMP phosphodiesterase 4B (Homo sapiens) (Q07343 whole entry, looked up): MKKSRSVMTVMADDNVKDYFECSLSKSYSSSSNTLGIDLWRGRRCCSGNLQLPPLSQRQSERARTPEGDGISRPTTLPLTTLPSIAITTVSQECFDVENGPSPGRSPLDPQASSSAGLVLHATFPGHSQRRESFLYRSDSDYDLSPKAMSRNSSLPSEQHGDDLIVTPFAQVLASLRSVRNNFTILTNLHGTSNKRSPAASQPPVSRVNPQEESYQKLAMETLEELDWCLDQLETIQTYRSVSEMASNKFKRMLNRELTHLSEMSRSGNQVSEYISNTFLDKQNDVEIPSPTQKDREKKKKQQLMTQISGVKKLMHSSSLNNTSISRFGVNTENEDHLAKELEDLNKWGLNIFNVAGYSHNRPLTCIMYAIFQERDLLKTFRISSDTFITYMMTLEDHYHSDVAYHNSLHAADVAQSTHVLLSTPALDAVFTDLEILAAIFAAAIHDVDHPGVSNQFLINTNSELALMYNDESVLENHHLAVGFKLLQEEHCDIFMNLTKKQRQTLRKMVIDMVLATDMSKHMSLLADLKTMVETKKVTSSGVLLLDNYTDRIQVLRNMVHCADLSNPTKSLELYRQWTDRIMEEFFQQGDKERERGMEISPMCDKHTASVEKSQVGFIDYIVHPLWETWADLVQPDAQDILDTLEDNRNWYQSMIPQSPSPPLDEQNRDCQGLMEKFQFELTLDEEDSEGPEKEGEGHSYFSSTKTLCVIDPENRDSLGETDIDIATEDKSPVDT
Chain of Glucocorticoid receptor (Homo sapiens) (P04150 whole entry, looked up, the tested form may be a part): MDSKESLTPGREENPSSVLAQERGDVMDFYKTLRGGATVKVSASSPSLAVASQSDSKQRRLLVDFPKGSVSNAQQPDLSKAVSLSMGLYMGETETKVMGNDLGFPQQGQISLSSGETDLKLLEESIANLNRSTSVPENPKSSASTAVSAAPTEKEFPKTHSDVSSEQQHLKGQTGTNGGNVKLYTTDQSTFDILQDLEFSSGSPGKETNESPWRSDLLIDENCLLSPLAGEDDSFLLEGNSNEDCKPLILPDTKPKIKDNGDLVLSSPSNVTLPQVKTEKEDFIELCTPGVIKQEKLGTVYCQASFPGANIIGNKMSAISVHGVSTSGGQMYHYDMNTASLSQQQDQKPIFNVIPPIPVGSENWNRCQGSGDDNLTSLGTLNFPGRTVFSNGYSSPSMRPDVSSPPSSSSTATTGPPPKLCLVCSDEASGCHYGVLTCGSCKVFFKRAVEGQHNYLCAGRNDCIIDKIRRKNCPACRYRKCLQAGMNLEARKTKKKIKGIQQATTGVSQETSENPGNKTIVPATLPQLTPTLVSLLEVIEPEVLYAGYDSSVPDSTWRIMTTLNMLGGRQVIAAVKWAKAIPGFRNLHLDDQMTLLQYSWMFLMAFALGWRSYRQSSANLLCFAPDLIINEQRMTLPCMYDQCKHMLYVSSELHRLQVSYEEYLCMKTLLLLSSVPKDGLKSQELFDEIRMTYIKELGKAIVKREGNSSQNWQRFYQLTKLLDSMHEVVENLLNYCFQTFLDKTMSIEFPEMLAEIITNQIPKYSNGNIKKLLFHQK
Chain of Cytochrome P450 1A2 (Homo sapiens) (P05177 whole entry, looked up): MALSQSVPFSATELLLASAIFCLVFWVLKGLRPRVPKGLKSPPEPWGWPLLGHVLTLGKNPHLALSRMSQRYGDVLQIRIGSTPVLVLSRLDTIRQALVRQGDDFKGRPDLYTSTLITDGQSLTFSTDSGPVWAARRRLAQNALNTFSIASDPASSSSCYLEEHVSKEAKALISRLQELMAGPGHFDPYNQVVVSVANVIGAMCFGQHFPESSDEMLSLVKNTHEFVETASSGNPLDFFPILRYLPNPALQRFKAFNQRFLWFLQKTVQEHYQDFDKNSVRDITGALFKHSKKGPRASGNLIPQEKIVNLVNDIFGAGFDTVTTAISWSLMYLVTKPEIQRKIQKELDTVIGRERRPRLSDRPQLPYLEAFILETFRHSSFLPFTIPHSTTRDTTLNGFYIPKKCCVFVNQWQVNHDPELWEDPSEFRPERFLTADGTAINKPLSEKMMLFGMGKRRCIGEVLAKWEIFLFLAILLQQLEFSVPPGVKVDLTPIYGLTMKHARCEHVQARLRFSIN
Chain of Ubiquitin carboxyl-terminal hydrolase 1 (Homo sapiens) (O94782 whole entry, looked up): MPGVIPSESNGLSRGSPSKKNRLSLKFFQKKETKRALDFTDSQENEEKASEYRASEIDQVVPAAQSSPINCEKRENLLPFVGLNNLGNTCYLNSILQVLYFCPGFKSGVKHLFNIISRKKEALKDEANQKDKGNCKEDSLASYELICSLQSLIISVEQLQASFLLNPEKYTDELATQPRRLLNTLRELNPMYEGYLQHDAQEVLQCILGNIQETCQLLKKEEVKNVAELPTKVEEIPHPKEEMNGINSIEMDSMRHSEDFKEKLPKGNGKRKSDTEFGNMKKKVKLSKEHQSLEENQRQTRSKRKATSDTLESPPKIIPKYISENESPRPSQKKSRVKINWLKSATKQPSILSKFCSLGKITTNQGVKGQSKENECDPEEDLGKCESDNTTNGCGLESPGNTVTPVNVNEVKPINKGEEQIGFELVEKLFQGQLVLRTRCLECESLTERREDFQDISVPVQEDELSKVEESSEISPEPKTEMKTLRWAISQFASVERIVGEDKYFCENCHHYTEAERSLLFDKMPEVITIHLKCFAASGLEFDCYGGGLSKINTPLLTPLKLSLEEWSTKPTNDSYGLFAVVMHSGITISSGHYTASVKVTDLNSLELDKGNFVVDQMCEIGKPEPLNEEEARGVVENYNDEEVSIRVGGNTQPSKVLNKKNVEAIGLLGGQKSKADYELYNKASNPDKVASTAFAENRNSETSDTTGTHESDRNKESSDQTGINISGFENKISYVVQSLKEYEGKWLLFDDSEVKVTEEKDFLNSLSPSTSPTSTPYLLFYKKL
Chain of Pyruvate kinase (Leishmania mexicana) (Q27686 2-499 E452W): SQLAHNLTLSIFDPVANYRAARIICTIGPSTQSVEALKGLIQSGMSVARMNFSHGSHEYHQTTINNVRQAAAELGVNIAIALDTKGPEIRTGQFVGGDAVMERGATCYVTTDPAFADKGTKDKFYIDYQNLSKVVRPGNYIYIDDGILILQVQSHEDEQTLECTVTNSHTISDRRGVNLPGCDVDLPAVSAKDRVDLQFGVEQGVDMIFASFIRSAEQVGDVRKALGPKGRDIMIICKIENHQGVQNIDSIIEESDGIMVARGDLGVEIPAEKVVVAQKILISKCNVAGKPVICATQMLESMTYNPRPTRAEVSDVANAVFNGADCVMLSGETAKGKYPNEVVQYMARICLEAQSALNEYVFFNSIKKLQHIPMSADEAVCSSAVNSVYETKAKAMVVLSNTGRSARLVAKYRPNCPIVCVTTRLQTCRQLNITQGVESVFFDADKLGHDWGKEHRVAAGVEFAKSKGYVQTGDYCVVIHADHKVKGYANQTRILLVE
Chain of Guanine nucleotide-binding protein G(i) subunit alpha-1 (Homo sapiens) (P63096 whole entry, looked up): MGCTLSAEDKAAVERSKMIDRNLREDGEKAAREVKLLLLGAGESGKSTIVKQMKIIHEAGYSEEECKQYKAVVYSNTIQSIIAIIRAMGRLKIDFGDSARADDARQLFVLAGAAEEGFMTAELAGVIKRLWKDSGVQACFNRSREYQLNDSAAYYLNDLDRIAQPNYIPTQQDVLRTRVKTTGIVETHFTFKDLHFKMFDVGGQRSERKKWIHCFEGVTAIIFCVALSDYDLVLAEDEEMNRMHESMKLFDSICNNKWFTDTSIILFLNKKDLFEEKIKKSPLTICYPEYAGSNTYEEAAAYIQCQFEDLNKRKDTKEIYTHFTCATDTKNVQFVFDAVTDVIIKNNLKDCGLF

For the compound `CN1[C@@H](CC(=O)c2ccccc2)CCC[C@@H]1C[C@@H](O)c1ccccc1`, the activity change, negative = inhibition in [1] (at 17.2 µM (top of the series)) is -1.05% (inactive); in experiment [1] (at 38 µM (top of the series)), 6.06% (inactive); in experiment [10], -0.989% (inactive). In addition, in [2], the Potency is 31.6 µM (active) and 5.01 µM (active). In addition, the figures for the activity, negative = inhibition in experiment [3] (at 17.2 µM (top of the series)) and in experiment [3] (at 38 µM (top of the series)) were 0.159% (inactive) and -8.54% (inactive), respectively. For the same compound, the Potency result in experiment [4], in experiment [5], in [6] and in experiment [11] was “inactive” throughout. For the same compound, the compound was classed as inactive in [7], in [8] and in [9]. The max response was -6.57% in [10] (setting [18]) and -6.75% in experiment [10] (setting [19]).
`C[C@@]12CC[C@@H]3c4ccc(O)cc4CC[C@H]3[C@H]1CC[C@H]2O`: the activity change, negative = inhibition in experiment [1] (at 17.2 µM (top of the series)) is -5.6% (inactive); in [1] (at 38 µM (top of the series)), -13.9% (inactive); in [10] it was -0.875% (inactive). The Potency in [2] was 10 µM (active) and 5.01 µM (active); in [12] it was > 46 µM (inactive) and > 20.6 µM (inactive); in experiment [13] it was > 46 µM (inactive) and > 20.6 µM (inactive). The activity, negative = inhibition is -28.8% (inactive) in [3] (at 17.2 µM (top of the series)) and -19.1% (inactive) in experiment [3] (at 38 µM (top of the series)). Further, the Potency entry in [4], in experiment [5] and in experiment [11] was “inactive” in each case. In addition, the max response is -11.7% in experiment [10] (setting [18]) and -11.1% in [10] (setting [19]).
As to `CCC[C@H]1C(=O)N2C(N(C)C)=Nc3ccc(C)cc3N2C1=O`, the activity change, negative = inhibition in experiment [1] (setting [20]) was 1.43% [at 17.2 µM] (inactive); in [14], -21% [at 17.2 µM] (inactive); in experiment [10], -3.21% (inactive). Besides, the Potency in experiment [2] was 1.58 µM (active); in experiment [12], > 20.6 µM (inactive); in experiment [13] it was > 20.6 µM (inactive). For the same compound, the activity, negative = inhibition is -9.03% [at 17.2 µM] (inactive) in [3] (setting [20]), 12.2% (inactive) in experiment [17] (parasite line A) and -0.686% (inactive) in [17] (parasite line B). Also, the Potency result (in [4]; in experiment [5]; in experiment [11]; in the experiment with AS120; with CP238; with FAB9) was “inactive” throughout. For the same compound, the max response is -10.8% in [10] (setting [18]) and -12% in [10] (setting [19]). The result in experiment [15] and in experiment [16] was inactive.
